# “And” between values parts separate entries of the source, which are not always exact repeats. Equal values may be shown once. Records with an inconclusive call do not appear. The source holds several records for some structures; these can differ, active in one and inactive in another. The source made the active and inactive calls. How the source made its calls, unless noted: active means hit-call score of the fitted dose curve at least 0.9, where 1 is the maximum; inconclusive means response in the unintended direction; inactive means score below 0.9.
# Legend:
# [1] = tested on: Sodium/Iodide Symporter (NIS), SLC5A5 (gene 6528); test: CPHEA_Stoker_NIS_Inhibition_RAIU: CPHEA's Radioactive Iodide Uptake (RAIU) Assay for Sodium/Iodide Symporter (NIS) Inhibition, Stoker and Laws Labs (AID 2283841)
# In short: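 hNIS-HEK293T-EPA cells incubated 2 h at room temperature with compound (0.001–100 uM, 0.5% DMSO) and 329 pM final 125I in HBSS/10 mM HEPES, pH 7.4. Intracellular 125I counted; normalised to DMSO maximal uptake, triplicate, three biological replicates.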
# [2] = CEETOX_H295R_11DCORT_noMTC: CeeTox H295R High-throughput Steroidogenesis Assay for 11-Deoxycortisol (11DCORT), maximum tolerated concentration (MTC) filtered results only (AID 2283911; active means hit-call score of the fitted dose curve at least 0.9, where 1 is the maximum; inactive means score below 0.9); details: actives raise or lower the signal
# In short: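 Readout is 11-deoxycortisol in culture medium by reverse-phase HPLC with MS/MS, after 48 h chemical treatment of forskolin-primed H295R cells. Values are relative to DMSO and unfiltered for cytotoxicity.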
# [3] = CEETOX_H295R_OHPREG_noMTC: CeeTox H295R High-throughput Steroidogenesis Assay for OH-Pregnenolone (OHPREG), maximum tolerated concentration (MTC) filtered results only (AID 2283912; active means hit-call score of the fitted dose curve at least 0.9, where 1 is the maximum; inactive means score below 0.9); details: actives raise or lower the signal
# In short: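 H295R human adrenal cells, forskolin-prestimulated (10 uM, 48 h), then exposed to test chemical in 0.1% DMSO for 48 h. 17alpha-hydroxypregnenolone in medium measured by HPLC-MS/MS after MTBE extraction; bidirectional fit versus DMSO, concentrations not MTC-filtered.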
# [4] = CEETOX_H295R_OHPROG_noMTC: CeeTox H295R High-throughput Steroidogenesis Assay for OH-Progesterone (OHPROG), maximum tolerated concentration (MTC) filtered results only (AID 2283914; active means hit-call score of the fitted dose curve at least 0.9, where 1 is the maximum; inactive means score below 0.9); details: actives raise or lower the signal
# In short: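 H295R human adrenal cells prestimulated 48 h with 10 uM forskolin, then exposed 48 h to test chemical (0.1% DMSO final). Medium 17alpha-hydroxyprogesterone extracted with MTBE, quantified by HPLC-MS/MS; bidirectional fit versus DMSO, concentrations not MTC-filtered.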
# [5] = CEETOX_H295R_CORTISOL_noMTC: CeeTox H295R High-throughput Steroidogenesis Assay for Cortisol, maximum tolerated concentration (MTC) filtered results only (AID 2283916; active means hit-call score of the fitted dose curve at least 0.9, where 1 is the maximum; inactive means score below 0.9); details: actives raise or lower the signal
# In short: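 H295R adrenal cells were pre-stimulated 48 h with 10 uM forskolin, then exposed 48 h to test chemical in 0.1% DMSO. Medium cortisol was measured by MTBE extraction and HPLC-MS/MS; bidirectional fit versus DMSO, concentrations not MTC-filtered.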
# [6] = CEETOX_H295R_DOC_noMTC: CeeTox H295R High-throughput Steroidogenesis Assay for DOC, maximum tolerated concentration (MTC) filtered results only (AID 2283918; active means hit-call score of the fitted dose curve at least 0.9, where 1 is the maximum; inactive means score below 0.9); details: actives raise or lower the signal
# In short: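 H295R cells prestimulated 48 h with 10 uM forskolin, then exposed 48 h to test chemical (0.1% DMSO final). Medium 11-deoxycorticosterone extracted with MTBE, quantified by HPLC-MS/MS; bidirectional fit versus DMSO, concentrations not MTC-filtered.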
# [7] = CEETOX_H295R_CORTIC_noMTC: CeeTox H295R High-throughput Steroidogenesis Assay for Corticosterone (CORTIC), maximum tolerated concentration (MTC) filtered results only (AID 2283917; active means hit-call score of the fitted dose curve at least 0.9, where 1 is the maximum; inactive means score below 0.9); details: actives raise or lower the signal
# In short: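 H295R, 10 uM forskolin prestim 48 h → test chem (0.1% DMSO final) 48 h → media MTBE extraction → HPLC-MS/MS corticosterone. Bidirectional fit vs DMSO baseline; no MTT-based MTC filtering.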
# [8] = tested on: frog Estrogen Receptor (ER2), gene 100174814; test: ATG_frER2_XSP2: Attagene TRANS-FACTORIAL Multi-Species (XSP2) HepG2 Assay for frog Estrogen Receptor (ER2) (AID 2283828)
# In short: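 Human liver HepG2, transient MRTU transfection (TRANS format, exogenous NR–Gal4). 24 h cpd exposure. Total RNA → RT → PCR → FAM label → HpaI cut → CE. Positive direction vs DMSO.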
# [9] = target: Peroxisome proliferator-activated receptor gamma (Homo sapiens) (UniProt P37231); test: ATG_hPPARg_XSP2: Attagene TRANS-FACTORIAL Multi-Species (XSP2) HepG2 Assay for human Peroxisome Proliferator-activated Receptor gamma (PPARg) (AID 2283829);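 further: actives raise reporter mRNA above DMSO so AC50 reflects PPARg activation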
# Chain of Peroxisome proliferator-activated receptor gamma (Homo sapiens) (P37231 whole entry, looked up, the tested form may be a part): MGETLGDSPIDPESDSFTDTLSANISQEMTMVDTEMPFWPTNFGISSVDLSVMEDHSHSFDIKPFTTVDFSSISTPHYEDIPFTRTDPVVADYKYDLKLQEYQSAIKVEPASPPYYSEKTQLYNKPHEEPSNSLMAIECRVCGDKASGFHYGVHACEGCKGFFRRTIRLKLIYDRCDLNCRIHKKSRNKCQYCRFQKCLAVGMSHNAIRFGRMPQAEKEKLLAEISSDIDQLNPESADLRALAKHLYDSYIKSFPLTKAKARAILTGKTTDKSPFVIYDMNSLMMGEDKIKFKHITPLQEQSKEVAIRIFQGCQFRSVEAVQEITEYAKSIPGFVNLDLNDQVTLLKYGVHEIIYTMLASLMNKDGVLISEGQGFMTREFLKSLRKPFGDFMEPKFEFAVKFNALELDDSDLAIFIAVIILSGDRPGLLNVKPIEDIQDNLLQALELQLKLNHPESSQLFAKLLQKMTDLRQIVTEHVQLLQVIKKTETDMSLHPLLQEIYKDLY
# In short: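 Multiplexed transactivation in transfected HepG2 liver cells. Gal4-chimeric receptor activity reported as induced reporter transcript after 24 h.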
# [10] = target: mouse Peroxisome Proliferator-activated Receptor gamma (PPARg), Pparg (gene 19016) (UniProt P37238); test: ATG_mPPARg_XSP2: Attagene TRANS-FACTORIAL Multi-Species (XSP2) HepG2 Assay for mouse Peroxisome Proliferator-activated Receptor gamma (PPARg) (AID 2283830);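 further: hits are gains in reporter mRNA above DMSO so AC50 marks activation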
# Chain of mouse Peroxisome Proliferator-activated Receptor gamma (PPARg), Pparg (gene 19016) (P37238 whole entry, looked up, the tested form may be a part): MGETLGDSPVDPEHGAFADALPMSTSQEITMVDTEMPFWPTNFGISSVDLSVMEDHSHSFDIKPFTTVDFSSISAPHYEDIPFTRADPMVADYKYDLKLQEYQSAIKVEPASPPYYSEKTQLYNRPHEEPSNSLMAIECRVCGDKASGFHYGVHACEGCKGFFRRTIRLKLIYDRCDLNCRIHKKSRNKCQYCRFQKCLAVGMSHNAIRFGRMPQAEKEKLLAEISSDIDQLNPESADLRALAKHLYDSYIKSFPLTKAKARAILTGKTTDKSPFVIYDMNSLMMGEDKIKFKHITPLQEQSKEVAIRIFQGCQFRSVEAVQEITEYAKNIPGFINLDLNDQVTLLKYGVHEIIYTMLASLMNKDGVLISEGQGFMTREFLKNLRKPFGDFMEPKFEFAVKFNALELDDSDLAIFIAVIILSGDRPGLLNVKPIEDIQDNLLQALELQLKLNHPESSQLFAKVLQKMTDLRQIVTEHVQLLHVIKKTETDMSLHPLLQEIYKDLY
# In short: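 HepG2 cells transiently transfected with GAL4-UAS reporter units for chimeric NR-Gal4 proteins including mouse PPARg, exposed 24 h; medium contained 3 nM 6-alpha-fluorotestosterone and 1.5 nM norgestrel. Reporter mRNA quantified by RT-PCR, HpaI digestion and capillary electrophoresis, vs DMSO.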
# [11] = target: Nuclear receptor subfamily 1 group I member 2 (Mus musculus) (UniProt O54915); test: ATG_mPXR_XSP2: Attagene TRANS-FACTORIAL Multi-Species (XSP1) HepG2 Assay for mouse Pregnane X Receptor (PXR) (AID 2283831)
# Chain of Nuclear receptor subfamily 1 group I member 2 (Mus musculus) (O54915 whole entry, looked up, the tested form may be a part): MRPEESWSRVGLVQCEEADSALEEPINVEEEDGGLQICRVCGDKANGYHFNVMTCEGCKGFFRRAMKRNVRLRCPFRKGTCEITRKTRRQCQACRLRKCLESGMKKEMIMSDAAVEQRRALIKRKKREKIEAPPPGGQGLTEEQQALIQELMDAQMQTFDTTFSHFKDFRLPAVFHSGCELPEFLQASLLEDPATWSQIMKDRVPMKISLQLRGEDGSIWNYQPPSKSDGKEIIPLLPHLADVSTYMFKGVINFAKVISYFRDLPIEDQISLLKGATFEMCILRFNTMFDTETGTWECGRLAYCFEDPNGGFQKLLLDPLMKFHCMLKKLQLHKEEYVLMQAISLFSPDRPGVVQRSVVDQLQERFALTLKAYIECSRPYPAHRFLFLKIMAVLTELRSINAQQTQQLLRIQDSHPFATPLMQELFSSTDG
# In short: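 Human liver HepG2 cells expressing exogenous receptor-GAL4 chimeras were exposed to test chemicals for 24 h. Induction of reporter mRNA was scored as gain of fluorescence signal over DMSO controls.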
# [12] = target: zebrafish Thyroid Hormone Receptor alpha (TRa), thraa (gene 30670) (UniProt Q98867); test: ATG_zfTRa_XSP2: Attagene TRANS-FACTORIAL Multi-Species (XSP1) HepG2 Assay for zebrafish Thyroid Hormone Receptor alpha (TRa) (AID 2283832);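 further: actives raise zebrafish TRa-Gal4 reporter transcript above DMSO baseline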
# Chain of zebrafish Thyroid Hormone Receptor alpha (TRa), thraa (gene 30670) (Q98867 whole entry, looked up, the tested form may be a part): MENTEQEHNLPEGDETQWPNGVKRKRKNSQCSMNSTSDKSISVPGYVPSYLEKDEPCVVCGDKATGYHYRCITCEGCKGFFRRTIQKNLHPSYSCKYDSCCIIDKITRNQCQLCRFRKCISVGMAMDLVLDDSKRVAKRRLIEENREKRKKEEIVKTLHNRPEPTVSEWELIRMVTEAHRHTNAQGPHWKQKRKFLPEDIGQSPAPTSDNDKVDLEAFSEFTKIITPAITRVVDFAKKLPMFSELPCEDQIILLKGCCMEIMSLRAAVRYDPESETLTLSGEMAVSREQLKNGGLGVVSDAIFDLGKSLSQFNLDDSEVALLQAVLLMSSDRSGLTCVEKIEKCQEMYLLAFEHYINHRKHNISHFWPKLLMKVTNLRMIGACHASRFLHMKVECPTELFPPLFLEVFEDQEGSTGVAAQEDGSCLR
# In short: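 HepG2 transiently transfected with GAL4-UAS reporter units and chimeric zebrafish TRa-Gal4; reporter mRNA quantified after 24 h dosing by RT-PCR, HpaI digestion and capillary electrophoresis fluorescence. Gain of signal vs DMSO; XSP2 medium contains 3 nM 6-alpha-fluorotestosterone, 1.5 nM norgestrel.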
# [13] = tested on: zebrafish Peroxisome Proliferator-activated Receptor gamma (PPARg), gene 557037; test: ATG_zfPPARg_XSP2: Attagene TRANS-FACTORIAL Multi-Species (XSP2) HepG2 Assay for zebrafish Peroxisome Proliferator-activated Receptor gamma (PPARg) (AID 2283833);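 further: reporter mRNA from a zebrafish PPARg GAL4 chimera measured by RT-PCR and capillary electrophoresis; actives increase reporter signal over DMSO so AC50 reflects activation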
# In short: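 Cell-based transactivation of a chimeric zebrafish PPARg-GAL4 receptor was assessed in transiently transfected HepG2 cells after 24 h of treatment. Reporter mRNA induction, detected fluorescently after RT-PCR, was analysed in the positive direction against DMSO.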
# [14] = tested on: turtle Thyroid Hormone Receptor, alpha (TRa), gene 101949057; test: ATG_trTRa_XSP2: Attagene TRANS-FACTORIAL Multi-Species (XSP1) HepG2 Assay for turtle Thyroid Hormone Receptor, alpha (TRa) (AID 2283834);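 further: hits raise reporter mRNA over the DMSO baseline so AC50 marks activators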
# In short: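 Gain-of-signal reporter transcription measured in transiently transfected HepG2 at 24 h post-dose. Fluorescent RT-PCR products were resolved by capillary electrophoresis and compared with DMSO vehicle.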
# [15] = ATG_M_61_XSP2: Attagene TRANS-FACTORIAL Multi-Species (XSP2) HepG2 Assay for M61 Transcription Factor (Internal Marker) (AID 2283835; active means hit-call score of the fitted dose curve at least 0.9, where 1 is the maximum; inactive means score below 0.9;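 further: reporter mRNA of an internal background marker read by RT-PCR and capillary electrophoresis; active means a rise in signal above the DMSO baseline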)
# In short: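 HepG2 cells transiently transfected with multiple GAL4-UAS reporter units; 3 nM 6-alpha-fluorotestosterone and 1.5 nM norgestrel present to stimulate androgen receptor. After 24 h compound exposure, reporter mRNA measured by RT-PCR and capillary electrophoresis fluorescence, gain-of-signal versus DMSO baseline.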
# [16] = target: zebrafish Thyroid Hormone Receptor beta (TRb), thrb (gene 30607) (UniProt Q9PVE4); test: ATG_zfTRb_XSP2: Attagene TRANS-FACTORIAL Multi-Species (XSP1) HepG2 Assay for zebrafish Thyroid Hormone Receptor beta (TRb) (AID 2283836);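 on AC50: potency for induction of reporter signal above DMSO so agonist direction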
# Chain of zebrafish Thyroid Hormone Receptor beta (TRb), thrb (gene 30607) (Q9PVE4 whole entry, looked up, the tested form may be a part): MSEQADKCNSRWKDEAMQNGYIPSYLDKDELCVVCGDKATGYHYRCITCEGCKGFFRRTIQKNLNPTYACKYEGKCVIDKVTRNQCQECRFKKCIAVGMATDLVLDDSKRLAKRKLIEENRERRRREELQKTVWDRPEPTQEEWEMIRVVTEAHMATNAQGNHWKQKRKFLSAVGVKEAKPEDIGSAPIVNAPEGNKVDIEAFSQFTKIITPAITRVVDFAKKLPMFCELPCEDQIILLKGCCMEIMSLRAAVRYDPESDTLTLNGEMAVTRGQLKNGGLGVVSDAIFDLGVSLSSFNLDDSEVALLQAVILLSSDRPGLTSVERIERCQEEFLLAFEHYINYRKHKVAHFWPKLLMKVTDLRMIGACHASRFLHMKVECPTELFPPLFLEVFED
# In short: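 HepG2 cells transiently transfected with chimeric zebrafish TRb-GAL4 reporter units, dosed 24 h with 3 nM 6-alpha-fluorotestosterone and 1.5 nM norgestrel present. Reporter mRNA quantified by RT-PCR and capillary electrophoresis; gain fitted against DMSO.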
# [17] = ATG_XTT_Cytotoxicity_XSP2: Cytotoxicity Assessment in the Attagene TRANS-FACTORIAL Multi-Species (XSP2) HepG2 Assay (AID 2283837)
# In short: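 HepG2 cells, transiently transfected with multiple reporter constructs, exposed to chemical for 24 h. Cell number assessed with XTT fluorescence read-out; loss of signal fitted relative to DMSO.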
# [18] = target: human Thyroid hormone Receptor alpha (TRa), THRA (gene 7067) (UniProt P10827); test: ATG_hTRa_XSP2: Attagene TRANS-FACTORIAL Multi-Species (XSP2) HepG2 Assay for human Thyroid hormone Receptor alpha (TRa) (AID 2283838)
# Chain of human Thyroid hormone Receptor alpha (TRa), THRA (gene 7067) (P10827 whole entry, looked up, the tested form may be a part): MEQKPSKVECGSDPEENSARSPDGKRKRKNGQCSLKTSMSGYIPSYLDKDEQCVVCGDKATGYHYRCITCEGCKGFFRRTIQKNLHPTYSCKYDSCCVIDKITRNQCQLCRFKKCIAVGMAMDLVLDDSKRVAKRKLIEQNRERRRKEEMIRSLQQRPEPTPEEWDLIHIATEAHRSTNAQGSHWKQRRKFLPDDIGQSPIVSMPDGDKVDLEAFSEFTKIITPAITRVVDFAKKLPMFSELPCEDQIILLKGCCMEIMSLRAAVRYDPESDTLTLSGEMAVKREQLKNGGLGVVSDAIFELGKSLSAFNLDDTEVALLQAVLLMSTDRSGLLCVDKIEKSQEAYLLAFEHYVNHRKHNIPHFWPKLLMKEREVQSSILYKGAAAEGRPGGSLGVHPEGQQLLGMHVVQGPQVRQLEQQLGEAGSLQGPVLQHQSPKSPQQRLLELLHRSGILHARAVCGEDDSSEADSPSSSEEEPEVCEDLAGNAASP
# In short: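 HepG2 cells were transiently transfected with GAL4-UAS reporter units for chimeric human TRa-Gal4 and dosed for 24 hours, with 3 nM 6-alpha-fluorotestosterone and 1.5 nM norgestrel present. Reporter mRNA was quantified by RT-PCR, FAM labelling and capillary electrophoresis, with gain of signal fitted versus DMSO.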
# [19] = target: frog Thyroid hormone Receptor alpha (TRa), thra-a (gene 397942) (UniProt P15204); test: ATG_frTRa_XSP2: Attagene TRANS-FACTORIAL Multi-Species (XSP2) HepG2 Assay for frog Thyroid hormone Receptor alpha (TRa) (AID 2283839);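 on AC50: AC50 reflects induction of frog TRa-driven reporter mRNA above DMSO baseline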
# Chain of frog Thyroid hormone Receptor alpha (TRa), thra-a (gene 397942) (P15204 whole entry, looked up, the tested form may be a part): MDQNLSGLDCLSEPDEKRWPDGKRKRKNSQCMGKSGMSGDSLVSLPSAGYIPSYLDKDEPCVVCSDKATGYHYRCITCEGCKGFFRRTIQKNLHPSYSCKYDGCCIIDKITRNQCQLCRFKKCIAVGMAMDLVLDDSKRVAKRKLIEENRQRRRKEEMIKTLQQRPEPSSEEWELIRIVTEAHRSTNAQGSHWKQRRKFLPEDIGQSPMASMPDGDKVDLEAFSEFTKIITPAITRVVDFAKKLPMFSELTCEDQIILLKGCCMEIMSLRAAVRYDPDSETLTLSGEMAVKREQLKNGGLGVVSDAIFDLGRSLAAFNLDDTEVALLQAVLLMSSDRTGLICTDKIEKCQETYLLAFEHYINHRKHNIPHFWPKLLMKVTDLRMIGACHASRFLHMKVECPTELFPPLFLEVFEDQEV
# In short: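 Frog thyroid receptor alpha was tested as an exogenous NR-Gal4 fusion in transiently transfected HepG2 cells. After 24 h chemical treatment, reporter mRNA induction was quantified by RT-PCR and capillary electrophoresis, with gain-of-signal analysed relative to DMSO.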
# [20] = target: human Thyroid hormone Receptor beta (TRb), THRB (gene 7068) (UniProt P10828); test: ATG_hTRb_XSP2: Attagene TRANS-FACTORIAL Multi-Species (XSP2) HepG2 Assay for human Thyroid hormone Receptor beta (TRb) (AID 2283840);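 further: actives raise reporter mRNA so potency reflects agonist-like gain of signal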
# Chain of human Thyroid hormone Receptor beta (TRb), THRB (gene 7068) (P10828 whole entry, looked up, the tested form may be a part): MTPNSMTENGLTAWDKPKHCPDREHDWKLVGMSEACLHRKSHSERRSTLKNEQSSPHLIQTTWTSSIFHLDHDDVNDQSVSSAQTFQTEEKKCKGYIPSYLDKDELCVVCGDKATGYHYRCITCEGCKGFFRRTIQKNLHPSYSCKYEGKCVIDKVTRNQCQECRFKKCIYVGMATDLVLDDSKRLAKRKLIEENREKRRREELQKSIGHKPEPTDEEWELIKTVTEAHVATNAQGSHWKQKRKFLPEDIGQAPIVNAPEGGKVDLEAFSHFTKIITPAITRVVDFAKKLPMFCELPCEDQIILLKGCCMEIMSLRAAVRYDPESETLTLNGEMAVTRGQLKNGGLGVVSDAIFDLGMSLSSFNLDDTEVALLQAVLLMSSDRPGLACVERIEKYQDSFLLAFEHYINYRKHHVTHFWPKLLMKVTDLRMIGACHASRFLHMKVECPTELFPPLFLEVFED
# In short: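 In this cell-based multiplex, HepG2 liver cells carrying transfected GAL4-UAS reporter constructs are exposed to chemical for 24 hours, then reporter transcripts are measured by RT-PCR with capillary electrophoresis, scored as gain of signal against DMSO.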
structure (smiles),measurement,setting,value
O=C(c1ccccc1)C(O)c1ccccc1 (stereo unspecified),outcome,[1],inactive
CCc1cc(Cc2cc(CC)cc(C(C)(C)C)c2O)c(O)c(C(C)(C)C)c1,outcome,[1],inactive
CCc1cc(C(C)(C)C)c(O)c(C(C)(C)C)c1,outcome,[1],inactive
CCCCCCC(=O)c1ccccc1,outcome,[1],inactive
OC[C@H]1O[C@@H]2O[C@H]3[C@H](O)[C@@H](O)[C@@H](O[C@H]4[C@H](O)[C@@H](O)[C@@H](O[C@H]5[C@H](O)[C@@H](O)[C@@H](O[C@H]6[C@H](O)[C@@H](O)[C@@H](O[C@H]7[C@H](O)[C@@H](O)[C@@H](O[C@H]8[C@H](O)[C@@H](O)[C@@H](O[C@H]9[C@H](O)[C@@H](O)[C@@H](O[C@H]1[C@H](O)[C@H]2O)O[C@@H]9CO)O[C@@H]8CO)O[C@@H]7CO)O[C@@H]6CO)O[C@@H]5CO)O[C@@H]4CO)O[C@@H]3CO,outcome,[1],inactive
C=C[Si]1(C)O[Si](C)(C=C)O[Si](C)(C=C)O[Si](C)(C=C)O1 (stereo unspecified),outcome,[2],inactive
same,outcome,[3],inactive
same,AC50,[4],87.1 µM (active)
same,outcome,[5],inactive
same,outcome,[6],inactive
COc1ccc(OC)c(N=Nc2c(O)ccc3ccccc23)c1,outcome,[2],inactive
same,outcome,[3],inactive
same,outcome,[4],inactive
same,outcome,[5],inactive
same,outcome,[7],inactive
same,outcome,[6],inactive
CCCCCCCCc1ccc(S(=O)(=O)O)cc1,outcome,[1],inactive
Cc1ccc(S(=O)(=O)Oc2ccc(N=Nc3ccc(-c4ccc(N=Nc5c(O)ccc6cc(S(=O)(=O)O)cc(S(=O)(=O)O)c56)c(C)c4)cc3C)cc2)cc1,outcome,[1],inactive
OCc1cccc(Oc2ccccc2)c1,AC50,[8],27.5 µM (active) and 9.21 µM (active)
same,AC50,[9],60.3 µM (active) and 36.7 µM (active)
same,AC50,[10],40.6 µM (active) and 34.9 µM (active)
same,AC50,[11],57.4 µM (active)
same,outcome,[11],inactive
same,outcome,[12],inactive
same,outcome,[13],inactive
same,outcome,[14],inactive
same,outcome,[15],inactive
same,outcome,[16],inactive
same,outcome,[17],inactive
same,outcome,[18],inactive
same,outcome,[19],inactive
same,outcome,[20],inactive
Oc1ccc2cc(SSc3ccc4cc(O)ccc4c3)ccc2c1,AC50,[8],925 nM (active) and 696 nM (active)
same,AC50,[9],4.81 µM (active) and 4.29 µM (active)
same,AC50,[10],7.19 µM (active) and 5.11 µM (active)
same,AC50,[11],36.2 µM (active) and 20.8 µM (active)
same,AC50,[12],156 µM (active)
same,outcome,[12],inactive
same,outcome,[13],inactive
same,AC50,[14],26.8 µM (active)
same,outcome,[14],inactive
same,outcome,[15],inactive
same,AC50,[16],154 µM (active)
same,outcome,[16],inactive
same,outcome,[17],inactive
same,AC50,[18],132 µM (active)
same,outcome,[18],inactive
same,AC50,[19],160 µM (active)
same,outcome,[19],inactive
same,AC50,[20],100 µM (active)
same,outcome,[20],inactive

# — PubChem BioAssay (EPA / NIEHS)
